# ELG1 repair inh – blocks ELG1-dependent DNA repair in HEK293T cells; HEK293T ELG1-luciferase reporter, luminescence, 16 h; DNA damage induced by 5-fluorouridine; 330,000 compounds, 2.3% hits; Potency, µM (titrated, usually from 46.1 µM), for inactives: top-dose activity change, negative = inhibition, hits mostly inhibitors; note: potency is the fitted concentration of half-maximal effect; nearly all actives have a fitted effect of over 55% in size
#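 In this reporter screen, reduction of luminescence relative to DMSO vehicle indicated activity. Compounds and 5-fluorouridine were added together to 2,000 cells per well, incubated for 16 hr at 37 °C, then developed with ONE-Glo.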
# IL-1B inflam inh – blocks inflammasome-driven IL-1 beta release; 360,000 compounds, 4.7% hits; activity change, % at 57.5 µM; AID 743279; THP-1 LPS/ATP IL-1B secretion, AlphaLISA, 16 h; stronger effect = lower value; in the data active = activity change below about -50%; inconclusive = mostly about -30% to -49%
#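 Secreted IL-1B measured by AlphaLISA bead assay after 16 h compound exposure of THP-1 cells; compounds (final up to 57.5 uM) added 1 h before LPS (250 ng/mL) and ATP (1.25 mM) stimulation; lower signal means less secretion.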
# HT1080NT lethal – kills 2HG-producing HT-1080-NT fibrosarcoma cells; Potency, µM (series often up to 46.1 µM), for the others: top-dose activity, negative = less viability, hits mostly cytotoxic; 360,000 compounds, 1.6% hits; HT-1080-NT fibrosarcoma viability, CellTiter-Glo ATP luminescence, 48 h;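 note: NT is the 2HG producing partner of a matched IDH1 knockdown line; potency is the fitted concentration of half-maximal effect; 0% = DMSO-treated cells and -100% = media-only wells without cells; nearly all actives have a fitted effect of over 55% in size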
#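 HT-1080-NT; 750 cells/well; 5% FBS RPMI; 48 h compound, 37 degrees C; CellTiter-Glo luminescence; curve fitting and curve-class assignment.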
# TDP1 cell noCPT – qHTS for Inhibitors of human tyrosyl-DNA phosphodiesterase 1 (TDP1): qHTS in cells in absence of CPT; DT40 Tdp1-/- hTDP1 cells, no CPT, ATP luminescence, 48 h; Potency, µM (highest dose often 46.2 µM), for the others: at the top dose activity change, negative = growth inhibition, most hits filed as inhibitors; 420,000 compounds, 15% hits; AID 686978, 2013; note: potency is the fitted concentration of half-maximal effect; nearly all actives have a fitted effect of over 55% in size
#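 No-CPT arm: Tdp1-/-;hTDP1 DT40 cells (400/well) plus compounds, incubated ≥48 hr at 37 °C. Readout CellTiter-Glo luminescence.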
# HT1080 IDH1KD tx – HT-1080 IDH1 knockdown cell toxicity (counter line). HT-1080 IDH1 knockdown viability, ATP luminescence, 48 h. Potency, µM (titrated, usually from 46.1 µM), for the others: at the highest dose activity, negative = toxicity, most hits filed as cytotoxic. 360,000 compounds, 2% hits. AID 686971;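 note: potency is the fitted concentration of half-maximal effect; 0% = DMSO wells and -100% = cell-free medium wells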
#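 Luminescent ATP read-out (CellTiter-Glo, 10 min at room temperature) after 48 h compound exposure at 37 °C gave viability of IDH1-knockdown HT-1080 cells. Activity was normalised to DMSO and cell-free wells, then fitted as concentration-response curves.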
# DT40 TDP1 CPT – DT40-hTDP1 cell growth loss with CPT; chicken DT40 Tdp1-/-;hTDP1 cells + 20 nM CPT, ATP luminescence, 48 h; Potency, µM (series often up to 46.2 µM), for the others: at the top dose activity change, negative = growth inhibition, most hits filed as inhibitors; 420,000 compounds, 12% hits; note: potency is the fitted concentration of half-maximal effect; nearly all actives have a fitted effect of over 55% in size
#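 Cell growth measured by CellTiter-Glo luminescence after a minimum 48 h, 37 C compound exposure with 20 nM CPT in Tdp1-knockout DT40 cells stably expressing hTDP1, seeded 400/well; qHTS titration format.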
# An asterisk follows results filed as active; u = inconclusive; x = no result given; ! = a repeat was not active; [ ] = remark or other dose. A selection: hits, their analogues and other compounds. The true share with any hit is near 19%. Unless noted, calls come from the whole dose curve; as a rule, active = well fitted curve in the direction sought with a large enough effect; inconclusive = small, poorly fitted or top-dose-only effect, or another doubt; inactive = no such curve, though single readings can be large; an effect the other way counts as inactive or inconclusive. Unless noted, % is set by controls: 0 for no effect and ±100 for the full control effect.
SMILES,ELG1 repair inh,IL-1B inflam inh,HT1080NT lethal,TDP1 cell noCPT,HT1080 IDH1KD tx,DT40 TDP1 CPT
CC1(C)S[C@@H]2[C@H](NC(=O)[C@@H](NC(=O)N3CCNC3=O)c3ccccc3)C(=O)N2[C@H]1C(=O)O,x,x,x,-11%[21.1 µM],x,-9%[21.1 µM]
O=C(NC1CCN(Cc2ccccc2)CC1)c1ccc(Cl)cc1Cl,-15%,-2,4%,u,3%,2%
CC(C)CNC(=O)C1(C)CCCN1C(=O)C(C)(C)Oc1ccc(Cl)cc1 (stereo not given),x,42,5%,16µM*,9%,u
O=C(CSc1ccccc1)N1CCN(c2ccc(F)cc2)CC1,x,-10,0%,u,9%,0%
CNc1ccccc1,12%,8,3%,10%,6%,5%
COc1ccc(-n2c(SCC(=O)NCc3ccc(C)cc3)nc3n[nH]c(C)c3c2=N)cc1,x,x,x,4.1µM*,x,6.5µM*
CC(C)(C)NC(=S)Nc1ccc(Br)cc1,24%,1,5%,u,1%,u
CCOc1ccc(C(=O)CSc2nnc3cc(C)c4ccccc4n23)cc1,x,x,x,-21%,x,6%
CN1/C(=C\C(=O)COC(=O)c2ccc([N+](=O)[O-])o2)C(C)(C)c2ccccc21,1%,8,1%,-15%,3%,-11%
Cc1cc(Br)ccc1NC(=O)c1c(C)oc2ncnc(N3CCCCC3)c12,x,x,x,16µM*,x,16µM*
CN(Cc1ccccc1N1CCCC1)C(=O)c1cc2ccccc2o1,u,2,-6%,u,-6%,u
CC(C)CCn1c(Sc2nc3ccccc3o2)nc2c1c(=O)[nH]c(=O)n2C,5%,-105*,8%,16µM*,1%,18µM*
COC(=O)[C@@]12C[C@@H](CC(=O)N3CCCC3)C(=O)N(Cc3cccc4ccccc34)C1=CCC(C)(C)C2,x,-22,u,u,-27%,u
O=C1S/C(=C\c2ccc(Cl)cc2)C(=O)N1CCn1cnnn1,u,-62*,-4%,u,0%,-8%
Cc1ccc(S(=O)(=O)N2CCCCC2C(=O)Nc2nncs2)cc1 (stereo not given),-5%,0,0%,-3%,-2%,8%
CCn1c(COc2ccc(=O)n(-c3ccccc3)n2)nnc1SCc1ccc(C)cc1,4%,-4,-4%,u,-11%,-28%
CC1(C(=O)NCC2CC2)CCN1C(=O)C1(c2ccccc2)CC1 (stereo not given),x,-17,26%,-11%,5%,-1%
O=C(c1ccc([N+](=O)[O-])s1)N1CCN(c2ccccn2)CC1,u,44,-24%,15µM*,u,23µM*
Cc1ccccc1-n1c(SCc2cc(=O)n3ccccc3n2)nc2[nH]ncc2c1=O,2%,0,-13%,-27%,-16%,u
CC1CCN(S(=O)(=O)c2ccc3c(c2)N(CC(=O)NCCCN2CCCC(C)C2)C(=O)CS3)CC1 (stereo not given),u,-21,-15%,15µM*!,-14%,15µM*!
COc1cccc(C2NC(=S)NC(C)=C2C(=O)c2ccccc2)c1OC (stereo not given),15%,58,2.3µM*,10µM*,1.5µM*,u

# Compound activity: PubChem, National Center for Advancing Translational Sciences (NCATS)
